{"source": "PubChem BioAssay (Tox21)", "note": "Results filed as inconclusive are left out. Calls of active or inactive are those of the source. Calls follow the shape of the dose curve; as a rule, active = well fitted activation curve with a large enough effect in the repeat runs; inconclusive = weak or mixed curves; inactive = flat fitted curve, though single readings scatter. % is scaled to controls: 0 for no effect and ±100 for the full control effect; potency is read from the fitted curve at half-maximal effect.", "data": [{"assay": "A CellTox Green Cytotoxicity Assay to monitor cytotoxicity in HepG2 cells - 32 hour (AID 1224883); also: nearly all actives have a fitted effect of over 50% in size", "conditions": "CellTox Green fluorescence; series mostly up to 76.8 µM; cytotoxicity increase: at the top concentration", "excerpt": "National Center for Advancing Translational Sciences [NCATS]\nNIH Chemical Genomics Center [NCGC]\nU.S. Environmental Protection Agency [EPA]\nNational Institutes of Environmental Health Sciences [NIEHS]\nNational Toxicology Program [NTP]\nCell-based models are critical for drug discovery. Determining the natural cytotoxic effects resulting from test compounds is an essential research activity. A CellTox Green Cytotoxicity Assay to monitor cytotoxicity in real time of continues cell culture during 40 hours of the compound treatment was used to screen Tox21 10K library compounds in HepG2 cells. CellTox Green Cytotoxicity Assay is a nonlytic, homogeneous, biofluorescent method to measure cytotoxicity in cell culture after experimental manipulation. The assay system uses a proprietary asymmetric cyanine dye that is excluded from viable cells but preferentially stains the dead cell's DNA. […] Viable cells produce no appreciable increases in fluorescence. Therefore, the fluorescence signal produced by the binding interaction with dead cell DNA is proportional to cytotoxicity.\nThe mixture of HepG2 cell suspension and reagents were dispensed at 600cells/6 ul/well in 1536-well tissue culture treated black solid bottom plates using a Multidrop dispenser. After the assay plates were incubated at a 37 C/5% CO2 incubator for 5 hours, 23 nL of compounds dissolved in DMSO, positive and negative controls was transferred to the assay plate by a pintool work station. The plates were incubated at 37 C for 40 hours. The fluorescence intensity were measured at 0h, 8h, 16h, 24h, 32h and 40h time points using ViewLux plate reader during compound treatment.", "values": [{"smiles": "COC(=O)/C=C\\C(=O)O", "cytotoxicity increase": "-14.6% (inactive)"}, {"smiles": "Cc1c(Cl)cccc1Cl", "cytotoxicity increase": "-1.07% (inactive)"}, {"smiles": "CC1(C)Oc2ccc(C#N)cc2[C@@H](N2CCCC2=O)[C@@H]1O", "cytotoxicity increase": "2.01% [at 35.3 µM] (inactive)"}, {"smiles": "CCCC(CC)c1ccccc1", "note": "(stereo not given)", "cytotoxicity increase": "11.1% (inactive)"}, {"smiles": "Cc1c(NC(=O)c2cccnc2)c(=O)n(-c2ccccc2)n1C", "cytotoxicity increase": "8.36% [at 35.3 µM] (inactive)"}, {"smiles": "Fc1ccccc1", "cytotoxicity increase": "-5.66% (inactive)"}, {"smiles": "CSc1cnccn1", "cytotoxicity increase": "-11.3% (inactive)"}, {"smiles": "CCCCCc1cccc(=O)o1", "cytotoxicity increase": "9.03% (inactive)"}, {"smiles": "CNCCS(=O)(=O)O", "cytotoxicity increase": "-1.42% (inactive)"}, {"smiles": "CC1(C)O[C@H]2CC(=O)OC[C@]23[C@H]2CC[C@@]4(C)[C@H](c5ccoc5)OC(=O)[C@H]5O[C@]54[C@]2(C)C(=O)C[C@@H]13", "cytotoxicity increase": "6.47% [at 35.3 µM] (inactive)"}, {"smiles": "O=C(NCN1CCOCC1)c1cnccn1", "cytotoxicity increase": "-9.4% [at 35.3 µM] (inactive)"}, {"smiles": "C=CCCCC", "cytotoxicity increase": "3.65% (inactive)"}, {"smiles": "CO[C@@]1(NC(=O)Cc2cccs2)C(=O)N2C(C(=O)O)=C(COC(N)=O)CS[C@@H]21", "cytotoxicity increase": "-7.95% [at 35.3 µM] (inactive)"}, {"smiles": "CCCCSCCCC", "cytotoxicity increase": "0.337% (inactive)"}, {"smiles": "O=C(Cn1ccnc1[N+](=O)[O-])NCc1ccccc1", "cytotoxicity increase": "-8.99% [at 35.3 µM] (inactive)"}, {"smiles": "C/C=C(\\C)C(=O)OCCc1ccccc1", "cytotoxicity increase": "4.64% (inactive)"}, {"smiles": "CC(C)NCC(O)c1ccc2ccccc2c1", "note": "(stereo not given)", "cytotoxicity increase": "-15.3% [at 35.3 µM] (inactive)"}, {"smiles": "CCCCOCCOC(=O)COc1ccc(Cl)cc1Cl", "cytotoxicity increase": "-0.214% (inactive)"}, {"smiles": "N#CCC(=O)NN", "cytotoxicity increase": "-11.2% [at 35.3 µM] (inactive)"}, {"smiles": "COc1ccc2c(c1)c1c3n2CCN(C)C3=NCC1", "cytotoxicity increase": "-0.976% [at 35.3 µM] (inactive)"}, {"smiles": "CC(=O)CCc1ccc(OC(C)=O)cc1", "cytotoxicity increase": "-6.02% (inactive)"}, {"smiles": "O=Cc1cc2ccccc2o1", "cytotoxicity increase": "-5.01% (inactive)"}, {"smiles": "OC[C@@H](O)C(O)[C@@H](O)CO", "note": "(stereo not given in full)", "cytotoxicity increase": "-0.924% (inactive)"}, {"smiles": "CCN(CC)CCN", "cytotoxicity increase": "-16.9% [at 35.3 µM] (inactive)"}, {"smiles": "CCC(=O)Oc1ccc2c(c1)CC[C@@H]1[C@@H]2CC[C@@]2(C)[C@H]1C[C@@H](OC(=O)CC)[C@@H]2OC(=O)CC", "cytotoxicity increase": "25.7% [at 35.3 µM] (inactive)"}, {"smiles": "COC(=O)c1cc(Cl)cc(Cl)c1", "cytotoxicity increase": "-0.395% (inactive)"}, {"smiles": "NCC1(Cc2noc(=O)[nH]2)CCCCC1", "cytotoxicity increase": "-11.5% (inactive)"}, {"smiles": "CC/C(C)=N\\O[Si](C)(O/N=C(\\C)CC)O/N=C(\\C)CC", "cytotoxicity increase": "-7.32% (inactive)"}, {"smiles": "O=C(CCCl)NCCc1ccccc1", "cytotoxicity increase": "1.26% [at 35.3 µM] (inactive)"}, {"smiles": "COc1nc(N)nc2nc[nH]c12", "cytotoxicity increase": "-3.64% (inactive)"}, {"smiles": "CC(=O)O[C@H]1C[C@@H]2CC[C@@]1(C)C2(C)C", "cytotoxicity increase": "6.72% (inactive)"}, {"smiles": "CCCCCCCCCOC(=O)CCCCC(=O)OCCCCCCC", "Potency": "24.5 µM (active)"}, {"smiles": "CCn1cc(C(=O)O)c(=O)c2cnc(N3CCCC3)nc21", "cytotoxicity increase": "-0.981% [at 6.97 µM] (inactive)"}, {"smiles": "C=C(C)[C@@H]1CC=C(C)C(=O)C1", "cytotoxicity increase": "4.5% (inactive)"}, {"smiles": "COc1cc(OC)nc(O[C@H](C(=O)O)C(OC)(c2ccccc2)c2ccccc2)n1", "cytotoxicity increase": "-3.88% [at 35.3 µM] (inactive)"}, {"smiles": "CC(=O)OC1CCCCC1C(C)(C)C", "note": "(stereo not given)", "cytotoxicity increase": "-12.3% (inactive)"}, {"smiles": "CCO", "cytotoxicity increase": "-8.78% (inactive)"}, {"smiles": "CN(C)CCN(C)CCO", "cytotoxicity increase": "3.31% (inactive)"}, {"smiles": "CC(C)CCOC(=O)c1ccccc1", "cytotoxicity increase": "17.6% (inactive)"}, {"smiles": "CC1c2ccccc2CN1NC(=O)c1ccc(Cl)c(S(N)(=O)=O)c1", "note": "(stereo not given)", "cytotoxicity increase": "-0.73% [at 35.3 µM] (inactive)"}]}]}
